These results are taken from PubChem BioAssay (NCI).

About 79,000 compounds went through this panel and 15% of them were active in at least one assay; those are over-represented in the sample as a whole. Values without a mark were called inactive. Activity calls are given as the source filed them. Rule as the data show it: active = growth inhibition above about 70%; inactive = the rest.

Test [1] in a line: NCI Yeast Anticancer Drug Screen. Data for the rad50 strain (AID 155).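 Also: 0% = growth of vehicle-only cultures of the same strain.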 The conditions noted are these: S. cerevisiae rad50 strain growth inhibition; at 50.0 µM; active compounds read high. In short, it runs like this:
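Genetically altered yeast (DNA repair pathway); compound treatment; growth inhibition vs vehicle ctrl.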

Test [2] is described as follows: NCI Yeast Anticancer Drug Screen. Data for the mec2-1 strain (AID 157). The note with it: S. cerevisiae mec2-1 strain, at 50.0 µM, active compounds read high. In short, it runs like this:
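Strain: mec2-1 (DNA repair/cell cycle alteration). Compound exposure, then growth measured; inhibition expressed relative to vehicle.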

A short description of test [3]: NCI Yeast Anticancer Drug Screen. Data for the sgs1 mgt1 strain (AID 161).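 Also: 0% = growth of cultures given vehicle only.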 The note with it: S. cerevisiae sgs1 mgt1 strain, at 50.0 µM, active compounds read high. A digest of the protocol: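 Inhibition of yeast growth, normalised to vehicle-treated controls, is reported for a strain bearing genetic alterations in DNA damage repair.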
Test [4] in a line: NCI Yeast Anticancer Drug Screen. Data for the cln2 rad14 strain (AID 165).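 Also: 0% = growth equal to vehicle treated cultures.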 The conditions noted are these: S. cerevisiae cln2 rad14 strain, at 50.0 µM, active compounds read high. In short, it runs like this:
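Compounds are applied to the cln2 rad14 yeast strain, and growth is then compared with that of vehicle-treated cultures to give inhibition.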

Test [5] is described as follows: NCI Yeast Anticancer Drug Screen. Data for the bub3 strain (AID 167). The note with it: S. cerevisiae bub3 mutant strain, at 50.0 µM, active compounds read high. A digest of the protocol: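 Yeast carrying a defined mutation is treated with each compound, and growth is compared with that of vehicle-exposed cells to give inhibition.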
The nature of test [6]: NCI Yeast Anticancer Drug Screen. Data for the mlh1 rad18 strain (AID 175). The note with it: S. cerevisiae mlh1 rad18 strain growth inhibition; at 50.0 µM; active compounds read high. A digest of the protocol:
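Read-out is yeast growth inhibition, calculated against vehicle-only controls. The compound was applied to a strain engineered with DNA damage repair alterations.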

As to `OCc1nnn2c1CCC2`, the growth inhibition in test [1] was 4.95%; in test [2], 0.05%; in test [3] it was -2.15%; in test [4], 11.4%; in test [5], 10.4%; in test [6], -6.25%.

In the case of `C[n+]1ccc(/C=C/c2ccc(O)c3ncccc23)c2cccc(O)c21`, the growth inhibition in test [1] was 38.5%; in test [2], 41.8%; in test [3] it was 37.9%; in test [4], 7.75%; in test [5], 5.4%; in test [6], 44.9%.

In the case of `COc1cc(CCCO)ccc1O`, the growth inhibition in test [1] was 0.85%; in test [2] it was 13.8%; in test [3] it was 0.25%; in test [4], -48.1%; in test [5] it was 9.1%; in test [6], -4.1%.

As for `O=C(Sc1ccccc1)C1OC1c1ccccc1` (stereo unspecified), the growth inhibition in test [1] was 70.2% (active); in test [2], 28.6%; in test [3] it was 22.6%; in test [4] it was 60.8%; in test [5] it was 63.1%; in test [6], 80.5% (active).

In the case of `CC(=O)Oc1cc(OC(C)=O)c2c(c1)OC(c1ccc(OC(C)=O)c(OC(C)=O)c1)CC2=O` (stereo unspecified), the growth inhibition in test [1] is 21.4%; in test [2], 3.8%; in test [3], 18.3%; in test [4], 3.95%; in test [5], 3.85%; in test [6] it was 28%.

Consider `CCOC(=O)NCC(C)(C)N(C(=O)OCC)c1ccccc1`, for which the growth inhibition in test [1] was -24.1%; in test [2], -42.1%; in test [3] it was -15.7%; in test [4] it was -9.95%; in test [5], -37.8%; in test [6], -7.7%.

Consider `CCCCCCCCCCCCCCCCCCNC(=S)/N=C\C(C(=O)Nc1ccccc1C)=C(/C)O`, for which the growth inhibition in test [1] is -9.8%; in test [2] it was -11.8%; in test [3], 5.85%; in test [4] it was 0.55%; in test [5], -21.4%; in test [6], -5.65%.

Take `CCCCN=NNc1cn(C2OC(CO)C(O)C2O)c(=O)[nH]c1=O` (stereo unspecified): the growth inhibition is -22.4% in test [1]; 0.9% in test [2]; 4.85% in test [3]; 13.3% in test [4]; 10.8% in test [5]; 21.8% in test [6].

Take `NC(=O)c1c(N)nnc(-c2ccccc2)c1-c1ccccc1`: the growth inhibition in test [1] was -6.15%; in test [2], -7.65%; in test [3], -5.75%; in test [4], -25.8%; in test [5] it was -3.45%; in test [6], -16.2%.

As to `NC(=O)SCC(=O)Nc1ccccc1O`, the growth inhibition in test [1] was 14.6%; in test [2], -27.4%; in test [3] it was 2.25%; in test [4] it was 0.05%; in test [5], 0.85%; in test [6] it was -9.5%.

Consider `CSc1ccc(NC(=O)Nc2cccc(C)c2C)cc1`, for which the growth inhibition was 1.75% in test [1]; 27.1% in test [2]; 27.8% in test [3]; -7.2% in test [4]; 27.6% in test [5]; 15.3% in test [6].

As to `C[C@H](CCC(=O)O)[C@H]1CC[C@H]2[C@@H]3CC[C@@H]4C[C@H](O)CC[C@]4(C)[C@H]3CC[C@]12C`, the growth inhibition is 40% in test [1]; 31.4% in test [2]; 10% in test [3]; 0.75% in test [4]; 25.8% in test [5]; 23.6% in test [6].

As to `COc1ccc2c(c1)NC(C(C)C)=NS2(=O)=O`, the growth inhibition in test [1] is 17.9%; in test [2], 15.8%; in test [3], 17.4%; in test [4], 4.95%; in test [5], 18.4%; in test [6], 25.8%.

`CC(=O)C1OC1c1ccccn1` (stereo unspecified): the growth inhibition in test [1] is -5.15%; in test [2], 3.7%; in test [3] it was -9.5%; in test [4], 55.8%; in test [5], 3.4%; in test [6] it was 3.35%.

As to `O=C(O)Cc1ccccc1Cl`, the growth inhibition is 24.4% in test [1]; 32.1% in test [2]; 6.55% in test [3]; -23.9% in test [4]; 14.8% in test [5]; 17.9% in test [6].

For `CC(C)(C)NNC(=O)/C(=C/c1ccc([N+](=O)[O-])cc1)NC(=O)c1ccccc1`, the growth inhibition is 11.6% in test [1]; -17.3% in test [2]; -8.5% in test [3]; 5.2% in test [4]; -6.2% in test [5]; -15.7% in test [6].

Take `NC(=S)n1nc(-c2ccccc2)c(N=Nc2ccc(Br)cc2)c1-c1ccccc1`: the growth inhibition is 38.6% in test [1]; 3.8% in test [2]; 21.7% in test [3]; 15.4% in test [4]; 14.2% in test [5]; 12.4% in test [6].

`O=C1CCCCC(=O)Nc2ccc3nc4ccccc4c(c3c2)SCCCCCCCCSc2c3ccccc3nc3ccc(cc23)N1`: the growth inhibition in test [1] is -13.4%; in test [2], -9.65%; in test [3], 2.55%; in test [4], -6.05%; in test [5], -2.3%; in test [6] it was -4.2%.

For `O=C(CNC(=O)C(CO)NC(=O)OCc1ccccc1)OCc1ccccc1` (stereo unspecified), the growth inhibition in test [1] was 12.4%; in test [2], 3%; in test [3], 9.35%; in test [4] it was 4.1%; in test [5], -0.1%; in test [6], 4.35%.

As for `CC1OC(c2c(Cl)cccc2[N+](=O)[O-])OC1C` (stereo unspecified), the growth inhibition was 3.5% in test [1]; -9.2% in test [2]; 5.6% in test [3]; 0.5% in test [4]; -7.6% in test [5]; 20% in test [6].

Take `COC(=O)C(N)CO` (stereo unspecified): the growth inhibition in test [1] was -40.5%; in test [2], -27%; in test [3], -39.8%; in test [4], 4.35%; in test [5] it was -34.8%; in test [6], -26.1%.
